Screening data deposited in PubChem BioAssay by The Scripps Research Institute Molecular Screening Center.
pPAFAH inh: pPAFAH (human) enzyme inhibition | 330,000 tested, 1.5% active | inhibition, % at 3.39 µM | recombinant pPAFAH, FP-rhodamine probe fluorescence polarization;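 active means inhibition above the mean inhibition across the screen plus 3 SD, cut at about 25% in these data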;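 further: inhibitors block binding of the rhodamine activity-based probe so polarization drops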
Target sequence (Q13093 whole entry, looked up): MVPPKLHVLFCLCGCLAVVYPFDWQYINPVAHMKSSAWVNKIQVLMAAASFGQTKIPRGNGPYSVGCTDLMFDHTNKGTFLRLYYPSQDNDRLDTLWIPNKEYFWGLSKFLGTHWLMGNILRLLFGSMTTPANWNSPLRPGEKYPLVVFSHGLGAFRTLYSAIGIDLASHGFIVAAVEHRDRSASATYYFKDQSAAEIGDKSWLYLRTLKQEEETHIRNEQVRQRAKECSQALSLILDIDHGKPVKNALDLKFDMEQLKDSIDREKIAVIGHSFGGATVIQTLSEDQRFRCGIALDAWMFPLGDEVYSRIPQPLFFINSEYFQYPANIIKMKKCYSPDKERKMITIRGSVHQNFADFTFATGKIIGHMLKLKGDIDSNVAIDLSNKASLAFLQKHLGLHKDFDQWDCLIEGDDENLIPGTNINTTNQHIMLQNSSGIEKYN
LYPLA2 inh: blocks human lysophospholipase 2, a PME1 counter-screen; AID 2177; 320,000 tested, 0.38% active; O95372; recombinant LYPLA2, FP-Rh probe fluorescence polarization; inhibition, % at 5.9 µM;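 active means inhibition above the screen-wide mean plus 3 SD, limit set per campaign, cut at about 26% in these data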
PAFAH1B2 FP inh: blocks human PAF acetylhydrolase 1b catalytic subunit 2; P68402; recombinant PAFAH1B2, FP-rhodamine activity probe, fluorescence polarization; inhibition, % at 3.39 µM; 340,000 tested, 1.2% active; AID 492953;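 active means inhibition above the mean of all tested compounds plus 3 SD, cut at about 24% in these data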
Target sequence (P68402 whole entry, looked up): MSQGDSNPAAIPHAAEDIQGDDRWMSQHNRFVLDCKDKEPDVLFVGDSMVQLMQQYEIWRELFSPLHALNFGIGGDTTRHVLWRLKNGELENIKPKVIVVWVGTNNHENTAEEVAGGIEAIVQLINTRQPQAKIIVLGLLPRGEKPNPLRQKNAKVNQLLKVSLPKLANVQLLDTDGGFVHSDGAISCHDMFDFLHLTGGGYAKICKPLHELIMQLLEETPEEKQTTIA
LYPLA1 counter: LYPLA1 (human) inhibition in PME1 counter-screen | O75608 | recombinant LYPLA1, FP-Rh probe fluorescence polarization | inhibition, % at 5.9 µM | 320,000 tested, 0.16% active | AID 2174;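 active means inhibition above the mean of all tested compounds plus 3 SD, set per campaign, cut at about 14% in these data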;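 further: inhibitors block serine hydrolase probe labeling of LYPLA1 so polarization falls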
PAFAH2 inh: inhibitors of human PAFAH2 | Q99487 | recombinant PAFAH2, FP-rhodamine activity probe, fluorescence polarization | inhibition, % at 3.39 µM | 340,000 tested, 0.99% active | AID 492956;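 active means inhibition above the mean over all tested compounds plus 3 SD, cut at about 30% in these data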;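 further: inhibitors block probe labeling of enzyme so polarization drops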
PAFAH1B3 FP inh: inhibitors of human PAFAH1B3 | recombinant PAFAH1B3, FP-rhodamine probe, fluorescence polarization | inhibition, % at 3.39 µM | 340,000 tested, 0.28% active | AID 492972;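 active means inhibition above the screen-wide average of all tested compounds plus 3 SD, cut at about 25% in these data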
PAFAH2 FP conf: PAFAH2 (human) inhibition, confirmed; shares compounds with PAFAH2 inh; recombinant PAFAH2, FP-rhodamine activity probe, fluorescence polarization; inhibition, % at 3.39 µM; 2,300 tested, 65% active; AID 493030;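 active means mean inhibition over three repeats above a set limit taken from the earlier primary screen, cut at about 30% in these data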;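 further: inhibitor blocks binding of rhodamine activity probe so polarization falls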
Of the large screens only hits and unclear results are named; the others gave an inactive call (follow-up assays come after a bar, where shown). Compounds with a hit are over-represented: about 2.9% of the library has one in this group of screens.

Cc1ccc(CNC(=O)C2CCN(S(=O)(=O)c3cccnc3)CC2)cc1	none
COc1ccccc1N1C(N)=NC(N)=NC12CCCCC2	none (no result: pPAFAH inh, LYPLA2 inh, LYPLA1 counter)
CCc1cc2c(=O)oc(-c3ccc(F)cc3)nc2s1	PAFAH2 inh 81.6 | PAFAH2 FP conf 83.8
COc1ccc2oc(C(=O)OCC(=O)NC3(C#N)CCCC3)c(C)c2c1	PAFAH2 inh 53 | PAFAH2 FP conf 38
COc1cccc(C(=O)O/N=C(\N)CS(=O)(=O)c2ccccc2)c1	PAFAH2 inh 64 | PAFAH2 FP conf 45
CCNc1nc(NCC)nc(N(CC)C(N)=S)n1	none
Cc1cc(O)c(/C=N/Nc2ccc(Cl)cc2)c(=O)o1	none
CCCCc1ccc(-c2nc(NC(=O)C3C4CCC(O4)C3C(=O)O)sc2C)cc1 (stereo unspecified)	none (no result: PAFAH1B2 FP inh, PAFAH2 inh, PAFAH1B3 FP inh)
COc1cc(/C=N/N2CCN(c3ccccc3)CC2)cc(OC)c1OC(C)=O	none
Cc1sc2nc(C(C)(C)C)oc(=O)c2c1C	PAFAH2 inh 36 | PAFAH2 FP conf 40
S=C1NCCN1CC1CCN(CCCC2CCCC2)CC1	none (no result: pPAFAH inh, LYPLA2 inh, LYPLA1 counter)
CCOc1ccccc1C(=O)N1CCN=C1SCc1cccnc1	none
CCc1ccc(N2C(=O)Cc3c2nc(N)c(C#N)c3N)cc1	none
COc1cc(OC)cc(C(=O)OCC(=O)NC2CCCCCC2)c1	PAFAH2 inh 61 | PAFAH2 FP conf 59
CN1CCCc2cc(C=O)ccc21	none
CC(=O)Nc1ccc(C(=O)OCc2ccc(Cl)c(Cl)c2)cc1	PAFAH2 inh 61 | PAFAH2 FP conf 63
O=C(COc1ccccc1Cl)N1CCN(c2ccccn2)CC1	none
O=C(Nc1ccccc1NC(=O)c1c(F)c(F)c(F)c(F)c1F)c1c(F)c(F)c(F)c(F)c1F	none
Cc1ccc(NC(=O)COC(=O)C2CC2C)c(S(=O)(=O)N2CCCCC2)c1 (stereo unspecified)	PAFAH2 inh 82 | PAFAH2 FP conf 78
CSc1ccccc1NC(=O)COC(=O)c1ccc(O)cc1	PAFAH2 inh 54.1 | PAFAH2 FP conf 37.8
O=C(COC(=O)/C=C/c1cccs1)Nc1cccc(S(=O)(=O)N2CCCC2)c1	PAFAH2 inh 64 | PAFAH2 FP conf 57
Oc1ccc(Nc2nc(-c3ccccc3)nc3ccccc23)cc1	none
O=C(COC(=O)c1cccc(S(=O)(=O)N2CCOCC2)c1)Nc1ccc2c(c1)OCO2	PAFAH2 inh 66 | PAFAH2 FP conf 38
Cc1ccccc1-c1nc2sc(C)c(C)c2c(=O)o1	PAFAH2 inh 68 | PAFAH2 FP conf 54
Cc1ccc(C(=O)OCC(=O)Nc2ncc(C(F)(F)F)cc2Cl)cc1NC(=O)c1ccco1	PAFAH2 inh 36.1 | PAFAH2 FP conf inactive
Cc1cc(C)n(-c2ccc(C(=O)OCC(=O)Nc3ccccc3F)cc2)n1	PAFAH2 inh 62 (no result: LYPLA2 inh, LYPLA1 counter) | PAFAH2 FP conf 51
c1ccc2c(c1)Nc1nccnc1S2	none
CC(=O)c1cccc(NC(=O)COC(=O)c2n[nH]c3ccccc23)c1	PAFAH2 inh 47 | PAFAH2 FP conf 39
COc1ccc(C(CC(=O)Nc2ccccc2OC)n2cccc2)cc1 (stereo unspecified)	none
Cc1cc(C)cc(NC(=O)COC(=O)c2n[nH]c3ccccc23)c1	PAFAH2 inh 70 | PAFAH2 FP conf 65
O=C(N/N=C/c1cc(Br)cc(Br)c1O)c1ccncc1	none (no result: PAFAH1B2 FP inh, PAFAH2 inh, PAFAH1B3 FP inh)
O=C(COC(=O)/C=C/c1ccc(Cl)cc1)NC1CC1	PAFAH2 inh 52.1 (no result: LYPLA2 inh, LYPLA1 counter) | PAFAH2 FP conf 33.7
COc1ccc(C(=O)OCC(=O)NC2CCCCCCC2)cc1OC	PAFAH2 inh 87 (no result: LYPLA2 inh, LYPLA1 counter) | PAFAH2 FP conf 78
COc1cc(NC(=O)c2c3c(nc4ccccc24)CCC3)cc(OC)c1	none
C=CCOc1cccc(C(=O)N(C)C2CCCN(Cc3ccccc3F)C2)c1 (stereo unspecified)	none
CN(C)S(=O)(=O)c1ccc(C(=O)N2CCN(S(=O)(=O)c3ccc4c(c3)OCCO4)CC2)cc1	PAFAH2 inh 45 (no result: pPAFAH inh, LYPLA2 inh, LYPLA1 counter) | PAFAH2 FP conf 41
O=C(COC(=O)c1ccc(O)cc1)NCCC1=CCCCC1	PAFAH2 inh 57 | PAFAH2 FP conf 50
Nc1[nH]n2c(=O)c3c(nc2c1N=Nc1ccc(Cl)cc1)CCCC3	PAFAH2 inh 40 | PAFAH2 FP conf inactive
O=C(COC(=O)c1ccc(O)cc1)NC(c1ccccc1)c1ccccc1	PAFAH2 inh 46.0 (no result: LYPLA2 inh, LYPLA1 counter) | PAFAH2 FP conf 36.4
O=C(Nc1ccc(N2CCOCC2)nc1)c1ccc(F)cc1	none
O=C(c1ccc(=O)[nH]n1)N1CCN(S(=O)(=O)c2ccc3ccccc3c2)CC1	none
Cc1ccc(NC(=O)Cc2noc3ccccc23)c(C)c1	none
COc1ccc2oc(C(=O)OCC(=O)NC3CCCC3)c(C)c2c1	PAFAH2 inh 53 | PAFAH2 FP conf 40
COc1ccccc1NC(=O)c1ccc(NS(=O)(=O)c2cccc3cccnc23)cc1	none
CC(=O)Nc1ccc(N=Cc2c(O)c(C(=O)Nc3ccccc3)cc3ccccc23)cc1	none (no result: PAFAH1B2 FP inh, PAFAH2 inh, PAFAH1B3 FP inh)
COc1ccc(CCNC(=O)COC(=O)/C=C/c2ccc(OC)c(OC)c2)cc1	PAFAH2 inh 39 | PAFAH2 FP conf inactive
O=C(Nc1ccc(S(=O)(=O)NCc2ccccc2)cc1)c1ccc(Br)o1	none
Cc1ccc(NC(=O)COC(=O)c2ccc(-n3nc(C)cc3C)cc2)c(F)c1	PAFAH2 inh 42 (no result: LYPLA2 inh, LYPLA1 counter) | PAFAH2 FP conf 43
CCc1cccc(NC(=O)COC(=O)/C=C/c2cccs2)c1	PAFAH2 inh 73 | PAFAH2 FP conf 78
Cc1c(C)c2c(OCC(=O)NCC(C)C)cc3c(c2oc1=O)CCC(C)(C)O3	PAFAH2 inh 71.8 (no result: pPAFAH inh, LYPLA2 inh, LYPLA1 counter) | PAFAH2 FP conf 51.7
Clc1ccccc1Cc1noc(CN2CCN(Cc3ccccn3)CC2)n1	PAFAH2 inh 33 | PAFAH2 FP conf inactive
O=C(Oc1c(Cl)cc(Cl)c2cccnc12)N1CCOCC1	none
Cc1cccc(NC2=C(NC(=O)c3ccccc3)C(=O)c3ccccc3C2=O)c1	none
CCc1ccc(C2CC(=O)N3CN(c4ccccc4)CSC3=C2C#N)cc1 (stereo unspecified)	none
COc1ccc(/C=C/C(=O)OCC(=O)NCc2ccccc2Cl)cc1OC	PAFAH2 inh 79 (no result: LYPLA2 inh, LYPLA1 counter) | PAFAH2 FP conf 76
Cn1ncc(C#N)c1NC(=O)c1nn2cccnc2c1Cl	none
COc1ccc(NC(=O)CSc2nnc(C3CC3)n2-c2ccccc2)cc1	none
Cc1ccsc1C(=O)OCC(=O)Nc1c(Cl)cccc1C(F)(F)F	PAFAH2 inh 31.1 | PAFAH2 FP conf 30.0
O=C(O)CN1CCN(CC(=O)O)CCN(CC(=O)O)CCN(CC(=O)O)CC1	none
